Assay [1] is described as follows: inhibitors of TNFa-induced NFkB p65 translocation, primary screen, imaging, HUVEC, MLSMR starter and 10KST1 sets (AID 438;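 active = inhibition above 20% together with a positive visual image hit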;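 note: compound added about 3h40 before a 20 min TNFalpha stimulation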;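 for inhibition: signal is the nuclear over cytoplasmic p65 intensity ratio per well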). Conditions: HUVEC TNFa-induced p65 nuclear translocation; cell count: measured here: nuclei count (cytotoxicity indicator), at 2.08 µM; inhibition: at 2 µM, stronger effect = higher value, 0% TNFa-plus-vehicle, 100% no-TNFa wells.
The nature of assay [2]: inhibitors of mutant huntingtin aggregation, primary screen, imaging, exon1htt(103Q)mCFP cells, high-content imaging (AID 483).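 For nuclei count: percent of the per-plate median nuclei count of sample wells.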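 Note: compound exposure lasted 3 days before fixation.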 Conditions: exon1htt(103Q)mCFP cell line, aggregate imaging, at 2 µM; inhibition of aggregation: stronger effect = higher value; nuclei count: measured here: cell count, toxicity.
Assay [3] is described as follows: inhibitors of E-selectin induction by TNFa, primary screen, imaging, HUVEC, immunofluorescence, MLSMR starter and 10KST1 sets (AID 487;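 active = visually confirmed hit in the image check and inhibition above 20%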;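 for inhibition: signal is fraction of cell area covered by stained E-selectin grains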;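 for nuclei count: 100% = median nuclei count of all wells on the same plate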). Conditions: HUVEC TNFalpha-induced E-selectin immunofluorescence imaging, at 2 µM; inhibition: stronger effect = higher value; nuclei count: measured here: cell number, toxicity.
The target in assay [4] is Voltage-gated potassium channel subunit beta-2 (Rattus norvegicus) (UniProt P62483). Put plainly: KvBeta enzyme negative modulators, primary screen, biochemical, NADPH fluorescence (AID 622;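 active = fluorescence slope higher than the sample average by over 3 SD, cut at about -0.22 in these data, passing the limit was not always enough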;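 note: slope of raw intensity against log time taken from 70 to 1610 s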). The conditions noted are these: recombinant KvBeta, 4-cyanobenzaldehyde reduction, at 10 µM, stronger effect = higher value.
For assay [5] the target is unchanged. Put plainly: KvBeta positive modulators, primary screen, biochemical, NADPH fluorescence (AID 623;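 active = NADPH fluorescence slope more negative than the mean of all samples by about 3 SD, 99.7% confidence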;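 note: fluorescence intensity change per second fitted from 20 to 320 s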). Conditions: Recombinant KvBeta, NADPH fluorescence decrease slope, 10 min; at 10 µM; stronger effect = lower value.
The target in assay [6] is Alpha-2C adrenergic receptor (Homo sapiens) (UniProt P18825). Put plainly: modulators of alpha2C/GIRK thallium flux, primary screen, cell-based, HEK293 alpha2C/GIRK1/2 (AID 624;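 active = fluorescence slope after compound addition differing from the mean of all screened samples at 99.7% confidence, in either direction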;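 note: slope of fluorescence ratio to pre-addition baseline per second over 15 to 24 s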). Conditions: thallium flux BTC fluorescence, at 10 µM, actives lie on both sides.
Assay [7] in a line: inhibitors of Sendai virus-induced IRF3 signaling, primary screen, TLR/RLR signaling modifier project, cell-based, Sendai virus stimulus, luciferase, 10K MLSCN set (AID 602276;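 active = inhibition at or above 50% at 10 µM; inactive = inhibition below 50%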;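 note: firefly luciferase from ISG56 promoter only with Renilla not read in this screen; 0% = Sendai virus plus DMSO and 100% = medium plus DMSO without virus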). Conditions: HEK293 RL24 IRF3 luciferase reporter, at 10 µM, stronger effect = higher value. In general terms: Reporter assays use an easily measured gene product as a stand-in for the process of interest.
A short description of assay [8]: inhibitors of poly I:C-induced TLR3 signaling, primary screen, cell-based, poly I:C stimulus, luciferase, 10K MLSCN set (AID 602277;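 active = inhibition of the reporter signal at or above 50%; inactive = inhibition below 50%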). The conditions noted are these: HEK293-TLR3 RL24 IRF3 luciferase reporter, at 10 µM, stronger effect = higher value.

Active and inactive are the calls of the source.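 Rule for the calls, unless noted: active = visual image review flags a hit and inhibition of aggregation exceeds 20%; inconclusive = visual hit but inhibition at or below 20%; inactive = no hit on visual image review.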

Voltage-gated potassium channel subunit beta-2 (Rattus norvegicus), sequence (P62483 whole entry, looked up): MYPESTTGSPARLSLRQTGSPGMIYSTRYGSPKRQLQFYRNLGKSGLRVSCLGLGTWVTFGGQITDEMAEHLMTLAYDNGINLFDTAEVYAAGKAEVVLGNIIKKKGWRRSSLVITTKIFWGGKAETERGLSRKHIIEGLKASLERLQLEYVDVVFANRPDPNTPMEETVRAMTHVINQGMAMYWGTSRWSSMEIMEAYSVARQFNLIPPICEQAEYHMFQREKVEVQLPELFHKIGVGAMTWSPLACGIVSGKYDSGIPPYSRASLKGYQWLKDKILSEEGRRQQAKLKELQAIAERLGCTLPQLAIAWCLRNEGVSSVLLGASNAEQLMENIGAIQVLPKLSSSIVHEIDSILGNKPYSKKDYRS
Alpha-2C adrenergic receptor (Homo sapiens), sequence (P18825 whole entry, looked up): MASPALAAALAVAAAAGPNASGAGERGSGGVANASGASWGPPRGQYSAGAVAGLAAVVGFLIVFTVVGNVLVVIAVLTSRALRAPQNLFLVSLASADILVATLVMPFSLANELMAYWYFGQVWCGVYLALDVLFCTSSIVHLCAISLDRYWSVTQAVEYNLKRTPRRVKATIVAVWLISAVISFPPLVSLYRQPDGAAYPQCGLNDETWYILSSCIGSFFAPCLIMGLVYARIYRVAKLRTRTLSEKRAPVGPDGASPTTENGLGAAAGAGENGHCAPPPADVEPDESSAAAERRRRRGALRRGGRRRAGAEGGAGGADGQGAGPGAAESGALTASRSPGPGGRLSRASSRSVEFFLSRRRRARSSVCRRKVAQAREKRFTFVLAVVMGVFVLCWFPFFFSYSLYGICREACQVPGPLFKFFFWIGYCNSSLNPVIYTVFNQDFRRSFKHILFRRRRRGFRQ

`COCCn1c(CN(Cc2ccccc2)Cc2ccccc2)nc2c1c(=O)n(C)c(=O)n2C`: the cell count in assay [1] was 633. The inhibition (commonly the relative decrease from the control value, in per cent) in assay [1] is -19% (inactive); in assay [3], -48.5% (inactive); in assay [7] it was 18.4% (inactive); in assay [8], 23.3% (inactive). Besides, the inhibition of aggregation in assay [2] was -10.5% (inactive). In addition, the nuclei count in assay [2] amounted to 100%; in assay [3] it was 115%. The fluorescence slope in assay [4] was -0.56 (inactive). Besides, in assay [5], the NADPH fluorescence slope is 6.1e-06 (inactive). The slope in assay [6] is 0.00386 (inactive).
`Cc1ccc(Nc2nc(Oc3ccc(=O)[nH]n3)nc(N(C)C)n2)cc1`: the cell count in assay [1] was 377. The inhibition is 2.8% (inactive) in assay [1], -65.6% (inactive) in assay [3], 8.86% (inactive) in assay [7] and 11.8% (inactive) in assay [8]. For the same molecule, the inhibition of aggregation in assay [2] is 13.2% (inactive). Moreover, the figures for the nuclei count in assay [2] and in assay [3] were 101% and 111%, respectively. Further, the fluorescence slope in assay [4] was -0.498 (inactive). For the same molecule, the NADPH fluorescence slope in assay [5] is -4.2e-05 (inactive). The slope in assay [6] is 0.00563 (inactive).
Turning to `CC1CCCCN1CCNC(=O)C1CCN(S(=O)(=O)c2cccc3cccnc23)CC1` (centres undefined), the cell count in assay [1] was found to be 450. Also, the inhibition in assay [1] was -0.8% (inactive); in assay [3], -54.5% (inactive); in assay [7] it was 6.15% (inactive); in assay [8] it was 39.6% (inactive). In addition, the inhibition of aggregation in assay [2] is 5.9% (inactive). Moreover, the nuclei count in assay [2] came out at 72.5%; in assay [3], 105%. In addition, the fluorescence slope in assay [4] is -0.522 (inactive). Further, in assay [5], the NADPH fluorescence slope was -4e-05 (inactive). Also, the slope in assay [6] is 0.00613 (inactive).
For the molecule `Cc1cc(N)n2nc(-c3ccccc3)cc2n1`, the cell count in assay [1] amounted to 492. Further, the inhibition in assay [1] is 1.2% (inactive); in assay [3], -15.5% (inactive); in assay [7] it was -31.2% (inactive); in assay [8] it was -74.6% (inactive). Further, the inhibition of aggregation in assay [2] was 0% (inactive). Besides, the nuclei count in assay [2] came to 98.3%; in assay [3] it was 110%. Also, the fluorescence slope in assay [4] is -0.421 (inactive). In addition, the NADPH fluorescence slope in assay [5] was -8.6e-05 (inactive). For the same molecule, the slope in assay [6] was 0.00566 (inactive).
In the case of `CC(=O)Nc1ccc(S(=O)(=O)N2CCN(c3cc(C)nc4ccccc34)CC2)cc1`, the cell count in assay [1] was 730. The inhibition was -9.1% (inactive) in assay [1], -87.3% (inactive) in assay [3], 5.87% (inactive) in assay [7] and 13.2% (inactive) in assay [8]. The inhibition of aggregation in assay [2] is 35.3% (inactive). The results for the nuclei count in assay [2] and in assay [3] were 123% and 120%, respectively. Also, the fluorescence slope in assay [4] is -0.31 (inactive). In addition, the NADPH fluorescence slope in assay [5] was -7.9e-05 (inactive). Besides, in assay [6], the slope was 0.00466 (inactive).
Regarding `Cc1cccc2c1N(CC(=O)OC(C)C)C(=O)C2=O`, the cell count in assay [1] is 854. Also, the inhibition is 0% (inactive) in assay [1], -67.4% (inactive) in assay [3], -2.09% (inactive) in assay [7] and 29% (inactive) in assay [8]. Moreover, in assay [2], the inhibition of aggregation is -1.4% (inactive). In addition, the nuclei count came out at 105% in assay [2] and 121% in assay [3]. Besides, in assay [4], the fluorescence slope is -0.612 (inactive). Moreover, the NADPH fluorescence slope in assay [5] is -6.4e-06 (inactive). Also, in assay [6], the slope was 0.00621 (inactive).
As for `Cc1ccc2oc(=O)c3cnn(CC(=O)N4CCCCC4C)c3c2c1` (centres undefined), the cell count in assay [1] amounted to 661. Moreover, the inhibition in assay [1] is 3.9% (inactive); in assay [3], 3.2% (inactive); in assay [7], 3.36% (inactive); in assay [8], 23.4% (inactive). In assay [2], the inhibition of aggregation is -4% (inactive). Moreover, the nuclei count in assay [2] came out at 77.1%; in assay [3], 88.1%. For the same molecule, in assay [4], the fluorescence slope was -0.518 (inactive). Further, the NADPH fluorescence slope in assay [5] is -1.6e-05 (inactive). Moreover, the slope in assay [6] is 0.00597 (inactive).
With `O=C(Nc1ccc2c(c1)nc1n2CCSC1)c1ccccc1`, in assay [1], the cell count worked out at 487. The inhibition is -0.5% (inactive) in assay [1], -0.8% (inactive) in assay [3], -30.3% (inactive) in assay [7] and -80.3% (inactive) in assay [8]. Further, the inhibition of aggregation in assay [2] was 13.7% (inactive). Besides, the figures for the nuclei count in assay [2] and in assay [3] were 106% and 119%, respectively. For the same molecule, the fluorescence slope in assay [4] was -0.444 (inactive). Moreover, the NADPH fluorescence slope in assay [5] is -1.4e-05 (inactive). For the same molecule, the slope in assay [6] is 0.00391 (inactive).
On to `CCCNC(=O)C1CC(=O)N(c2ccc(OCC(=O)Nc3cc(C)cc(C)c3)cc2)C1` (centres undefined), for which the cell count in assay [1] stood at 591. For the same molecule, the inhibition is -6.2% (inactive) in assay [1], -6.3% (inactive) in assay [3], -3.19% (inactive) in assay [7] and 27.9% (inactive) in assay [8]. The inhibition of aggregation in assay [2] is -2.7% (inactive). For the same molecule, the figures for the nuclei count in assay [2] and in assay [3] were 104% and 114%, respectively. The fluorescence slope in assay [4] is -0.562 (inactive). In assay [5], the NADPH fluorescence slope was -4e-05 (inactive). For the same molecule, the slope in assay [6] was 0.00634 (inactive).
As for `CN(C(=O)c1ccc(S(=O)(=O)NC2CCCC2)cc1)C1CCCCC1`, the cell count in assay [1] is 685. The inhibition in assay [1] was 2% (inactive); in assay [3], -141% (inactive); in assay [7] it was -13.3% (inactive); in assay [8], -0.726% (inactive). Also, in assay [2], the inhibition of aggregation was -3.6% (inactive). Besides, the nuclei count in assay [2] turned out to be 103%; in assay [3] it was 117%. Besides, the fluorescence slope in assay [4] was -0.455 (inactive). In addition, in assay [5], the NADPH fluorescence slope was 1.5e-05 (inactive). Besides, the slope in assay [6] is 0.0047 (inactive).
For the molecule `CCn1c(CCC(=O)Nc2nc3c(s2)CCCC3)nc2cc(S(=O)(=O)N(C)C)ccc21`, the cell count in assay [1] amounted to 288. For the same molecule, the inhibition is 1.4% (inactive) in assay [1], -54.4% (inactive) in assay [3], 14.6% (inactive) in assay [7] and 18.8% (inactive) in assay [8]. Further, the inhibition of aggregation in assay [2] is -9% (inactive). Besides, the nuclei count in assay [2] came out at 103%; in assay [3] it was 123%. Besides, the fluorescence slope in assay [4] was -0.398 (inactive). Further, in assay [5], the NADPH fluorescence slope is -3e-05 (inactive). For the same molecule, the slope in assay [6] is 0.00627 (inactive).
Turning to `CC1(C)CC(=O)C(C=Nc2ccncc2)=C(O)C1`, in assay [1], the cell count was 463. Also, the inhibition is 4.9% (inactive) in assay [1], -42.3% (inactive) in assay [3], -2.33% (inactive) in assay [7] and 10.3% (inactive) in assay [8]. For the same molecule, in assay [2], the inhibition of aggregation is 3.3% (inactive). Besides, the nuclei count was 103% in assay [2] and 120% in assay [3]. In addition, in assay [4], the fluorescence slope is -0.607 (inactive). Besides, in assay [5], the NADPH fluorescence slope was 5e-06 (inactive). Besides, in assay [6], the slope was 0.00629 (inactive).
As to `CN(C)c1cccc(NC(=O)CCc2ccccc2)c1`, the cell count in assay [1] was 503. The inhibition in assay [1] is -5.1% (inactive); in assay [3], -7.2% (inactive); in assay [7], -9.67% (inactive); in assay [8] it was -5.4% (inactive). Also, in assay [2], the inhibition of aggregation is -5.3% (inactive). The nuclei count in assay [2] came to 106%; in assay [3] it was 95.9%. Further, the fluorescence slope in assay [4] is -0.594 (inactive). Besides, the NADPH fluorescence slope in assay [5] was 9.8e-06 (inactive). Also, the slope in assay [6] was 0.00703 (inactive).
As to `CC1=Nn2c(nnc2-c2cc(-c3ccccc3)n[nH]2)SC1`, the cell count in assay [1] came to 574. In addition, the inhibition in assay [1] was -3.3% (inactive); in assay [3], 32.4% (inactive); in assay [7], 18.2% (inactive); in assay [8] it was 32.9% (inactive). The inhibition of aggregation in assay [2] is -6.6% (inactive). The nuclei count amounted to 81.3% in assay [2] and 87.4% in assay [3]. Also, in assay [4], the fluorescence slope was -0.617 (inactive). In addition, the NADPH fluorescence slope in assay [5] is -1.7e-05 (inactive). In addition, the slope in assay [6] was 0.00561 (inactive).
